Compound activity from PubChem BioAssay.
LmPK inhibitor = LmPK (Leishmania mexicana) enzyme inhibition; Q27686; Potency, µM (doses to about 57.5 µM), for the others: top-dose activity change, negative = inhibition, actives largely listed as inhibitors; purified LmPK, Kinase-Glo ATP luminescence, 1 h; 290,000 tested, 0.37% active; further: potency means the concentration at half of the fitted maximal effect; on the % scale 0 is the no-effect control and ±100 the full control effect
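Kinase-Glo luminescence read after 1 h RT reaction of 0.1 nM LmPK with 0.5 mM PEP and 0.1 mM ADP. Activity scaled between uninhibited and enzyme-free controls.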
Cycloheximide cs = counter-screen for Shiga toxin inhibitors: cycloheximide protein synthesis inhibition | cell reporter, cycloheximide protein synthesis inhibition counterscreen | max response, % | 300,000 tested, 12% active | AID 2314; in the data active means max response mostly above about 13%, no sharp cut-off; inactive means mostly below about 14%; further: read at 38.3 µM for the half of the compounds with a filed dose; 0% is about no effect
FBPA Giardia inh = Giardia lamblia aldolase inhibition; A8B2U2; purified Giardia FBPA; Potency, µM (top dose mostly 59.6 µM), inactives show at the highest dose activity, negative = inhibition, hits mostly inhibitors; 290,000 tested, 0.71% active; further: potency means the concentration at half of the fitted maximal effect; on the % scale 0 is the no-effect control and ±100 the full control effect; nearly all actives have a fitted effect of over 55% in size
Target sequence (A8B2U2 whole entry, looked up): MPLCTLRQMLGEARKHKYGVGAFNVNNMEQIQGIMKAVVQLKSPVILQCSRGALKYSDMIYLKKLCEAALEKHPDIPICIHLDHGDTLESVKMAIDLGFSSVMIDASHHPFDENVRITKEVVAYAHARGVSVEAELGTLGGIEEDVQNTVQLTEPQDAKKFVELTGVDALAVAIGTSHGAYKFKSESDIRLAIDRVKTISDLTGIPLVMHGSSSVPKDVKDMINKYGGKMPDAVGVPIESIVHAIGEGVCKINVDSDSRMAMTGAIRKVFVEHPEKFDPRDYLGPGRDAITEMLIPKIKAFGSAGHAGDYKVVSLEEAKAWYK
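Giardia FBPA (40 nM reagent) was preincubated 10 min at RT with compound (up to 57.5 uM final), then substrate plus GAPDH/TPI/NAD/arsenate coupling system with diaphorase/resazurin was added; resorufin fluorescence (525/598 nm) was read after 20 min.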
TbPYK inhibitor = inhibitors of Trypanosoma brucei pyruvate kinase; Q57TT1; TbPYK enzyme, Kinase-Glo Plus ATP luminescence, 45 min; Potency, µM (top dose mostly 76.8 µM), for inactives: top-dose activity, negative = inhibition, usual class: inhibitors; 410,000 tested, 0.12% active; AID 624173; further: potency means the concentration at half of the fitted maximal effect; on the % scale 0 is the no-effect control and ±100 the full control effect; nearly all actives have a fitted effect of over 50% in size
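Luminescent Kinase-Glo Plus end-point after 45 min room-temperature reaction of T. brucei pyruvate kinase started with 130 uM ADP (final). Buffer TEA 50 mM pH 7.2 with KCl, MgCl2, BSA, Tween-20; titration-based qHTS with fitted concentration-effect curves.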
Shiga inhibitor = inhibitors of Shiga toxin in Vero cells. AID 2315. Vero cells, Shiga toxin protein synthesis inhibition reporter. 290,000 tested, 9.2% active. inhibition, % at 38.7 µM; in the data active means inhibition mostly above about 28%, no sharp cut-off; inactive means mostly below about 43%; further: 0% is about no effect
RE007 growth inh = less growth of the S. pombe RE007 Vpr strain; Potency, µM (doses to about 92.2 µM), inactives show at the highest dose activity change, negative = less growth, usual class: inhibitors; S. pombe RE007 Vpr strain, BacTiter-Glo ATP luminescence, 24 h; 360,000 tested, 0.21% active; active means well fitted falling curve with a large enough effect; inconclusive means small, poorly fitted or top-dose-only effect; inactive means no such curve, though single readings can be large or run the other way; further: potency means the concentration at half of the fitted maximal effect; on the % scale 0 is the no-effect control and ±100 the full control effect; nearly all actives have a fitted effect of over 50% in size
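Fission yeast RE007 carrying one integrated HIV-1 vpr copy, seeded at OD 0.01 in PMG+AL medium with 23 nL pinned compound. Grown 24 h at 30 degrees; viability read by BacTiter-Glo luminescence after 5 min.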
* marks the source's active call; other numbers are inactive results; u = inconclusive; x = no result shown; [ ] = dose if it differs, or a comment. This is one part of a sample in which hits are shown more often than they occur. Unless noted, the call rests on the fitted dose curve; in most records, active means well fitted curve in the direction sought with a large enough effect; inconclusive means small, poorly fitted or top-dose-only effect, or another doubt; inactive means no such curve, though single readings can be large; an effect the other way counts as inactive or inconclusive.

SMILES | LmPK inhibitor | Cycloheximide cs | FBPA Giardia inh | TbPYK inhibitor | Shiga inhibitor | RE007 growth inh
Cc1ccc(CC2C(=O)N(c3cc(Cl)ccn3)C(=O)C2C)cc1 (centres undefined) | -2% | 23* | 2% | -1% | 43* | -18%
CCN(CC)S(=O)(=O)c1cccc(NC(=O)c2cc3ccccc3o2)c1 | 4% | 22 | -2% | 4% | 55* | 6%
Cc1ccc(NC(=O)C(=O)NCC(c2ccc3c(c2)OCO3)N2CCOCC2)c(C)c1 (centres undefined) | x | x | x | 6% | x | x
CSc1cccc(-n2cc(-c3ccc4c(c3)OCO4)[nH]c2=O)c1 | -1% | 29* | -4% | -8% | 83* | 7%
Cc1c(C(=O)O/N=C(\N)c2ccccn2)cccc1[N+](=O)[O-] | u | 22* | 1% | -16% | 28 | -19%
Oc1ccc(N=Nc2ccc3c(c2)OCCO3)c2ncccc12 | -10% | 48* | 15% | -9% | 95* | 10%
COc1cccc(C(=O)c2sc(NC(C)C)nc2N)c1 | 1% | 36* | -19% | -2% | 51* | -3%
O=C(N/N=C/c1ccsc1)c1ccc2c(c1)OCO2 | x | x | x | 3% | x | -19%
COc1ccc(/C=C2\C(=O)ON=C2c2ccccc2)cc1 | 0% | 15 | -8% | -25% | 18 | u
COC(=O)c1ccc(CSc2nccn2C)cc1 | -5% | 52* | u | -4% | 65* | -6%
CN(C)c1ccc(NC(=O)C2(c3cccs3)CCOCC2)cc1 | x | x | x | -11% | x | x
Nc1ccccc1SCc1csc(-c2ccc(Cl)cc2)n1 | 5% | 44* | -12% | -11% | 113* | x
COc1ccc(-c2coc3cc(O)ccc3c2=O)cc1O | -13% | 41* | 0% | -11% | 38* | -13%
COc1ccc(C2/C=C\CN(S(=O)(=O)CC34CCC(CC3=O)C4(C)C)CC(=O)N2Cc2ccc(F)cc2)cc1 (centres undefined) | x | -4 | 0% | x | -4 | x
COc1ccccc1NC(=S)NC(=O)CCc1ccccc1 | -3% | 11 | x | -1% | 10 | -6%
COc1cccc(Cc2nc3ccccc3nc2SCC(=O)Nc2ccccc2F)c1 | x | x | x | -6% | x | x
CN(C)CCNc1ncnc2c1cnn2-c1cccc(Cl)c1 | x | x | x | -7% | x | x
CCCCOC(=O)Nc1nc(CC(=O)OCC)cs1 | 4% | 15* | 4% | 2% | 30 | 14%
O=C(Nc1cc(Cl)cc2c1[nH]c1cnccc12)c1cccnc1 | x | -8 | u | x | -6 | x
Cc1ccc(C(=O)COC(=O)c2cccs2)cc1 | u | 11 | 5% | -14% | -2 | -25%
Oc1oc(-c2ccccc2)nc1C=NCc1ccncc1 | 0% | -2 | 1% | -4% | 2 | 11%
O=C(Nc1ccc2oc(-c3ccc(F)cc3)nc2c1)c1ccccc1F | 3% | 29 | 7% | -6% | 39* | -5%
CCCc1cc(C(=O)N2CCC(n3nccc3NC(=O)c3ccc(OC)cc3)CC2)no1 | -10% | 21* | x | -4% | 22* | 4%
CC1(C)Cc2c(sc3c2C(=O)NC(c2cccnc2)N3)CO1 (centres undefined) | 2% | -1 | -26% | -12% | 6 | 11%
COc1ccc(C=O)cc1COc1ccc(F)cc1F | 0% | 5 | 1% | 6% | 20 | -17%
SMILES | LmPK inhibitor | Cycloheximide cs | FBPA Giardia inh | TbPYK inhibitor | Shiga inhibitor | RE007 growth inh
O=C1OCCC1Sc1nnc(-c2ccccc2)o1 (centres undefined) | -6% | -5 | 0% | 1% | 2 | -11%
CCc1nnc(NC(=O)OCc2ccccc2)s1 | 0% | 20* | -1% | -5% | 60* | 16%
c1ccc(CC(Nc2ccccn2)c2ccccc2)cc1 (centres undefined) | -8% | 18* | 11% | 5% | 15 | -16%
CC(C)c1ccc(NC(=O)C2CCN(C(=O)[C@@H]3Cc4ccccc4CN3)CC2)cc1 | 0% | 23* | -21% | 6% | 46* | 8%
O=C1c2cccc3c([N+](=O)[O-])ccc(c23)C(=O)N1c1ccccn1 | 8% | 3 | x | -2% | 24 | 28µM*
COc1cccc(NC(=O)CCCN2C(=O)C3CC=CCC3C2=O)c1 (centres undefined) | 3% | 9 | -1% | 2% | 10 | -8%
O=C(Nc1ccc(-c2cn3c(n2)SCC3)cc1)c1ccco1 | -23% | 40* | 2% | -15% | 65* | -14%
CC(=O)Nc1cccc(NC(=O)COc2nncc3ccccc23)c1 | 4% | -2 | -1% | 0% | -17 | 0%
CC(=O)c1cccc(NC(=O)/C(=C\c2ccco2)NC(=O)c2cccs2)c1 | 1% | 13* | 1% | -2% | 29* | 4%
COc1cccc(OC(=O)CSc2nnc(-c3ccccc3OC)o2)c1 | x | x | x | 2% | x | x
CN(C)C(=O)c1ccc(-c2cc(C(F)(F)F)nn2C)s1 | -1% | 39* | -8% | -1% | 53* | 30%
N#Cc1cccc(-c2nc3cnc(Oc4cccc(Cl)c4)nc3n(C3CC3)c2=O)c1 | x | x | 0% | x | x | x
O=C(Nc1ccccc1)c1ccc2ccccc2n1 | 1% | 49* | -21% | -3% | 94* | -12%
Clc1ccc(-c2nc3cnccn3c2Nc2ccc3c(c2)OCO3)cc1 | -1% | -3 | 1% | -5% | 1 | 49%
CC(C)CCNC(=S)Nc1ccc2nc3n(c(=O)c2c1)CCCCC3 | 4% | 5 | -2% | -8% | 27* | -25%
CC1(C)NC(=O)N(CCCOc2ccc(Br)cc2Cl)C1=O | -9% | 40* | 4% | 3% | 134* | 1%
O=C(Nc1cccc([N+](=O)[O-])c1)c1cccc(C(=O)Nc2cccc([N+](=O)[O-])c2)c1 | 0% | -5 | 0% | 5% | -3 | x
CCOc1ccc(OCC)c(Nc2nc3ccc(C(=O)c4ccccc4)cc3n3cnnc23)c1 | x | x | x | 3%[15.4 µM] | x | x
O=C(Nc1ccc(Br)cc1)N1C[C@H]2C[C@@H](C1)c1cccc(=O)n1C2 | -8% | -2 | -2% | -3% | -8 | 5%
CCN(CC)C(=O)CSc1nnc(-c2ccc(F)cc2)n1N | 4% | 29 | 11% | 0% | 10 | 1%
CCOc1ccccc1/C=N/NC(=O)c1cccc(Cl)c1 | -1% | 2 | -3% | 1% | 57* | x
CCOC(=O)Nc1ccc(NC(=O)c2ccccc2F)cc1 | -4% | 18* | 3% | -1% | 85* | -5%
O=C(CN1CCCC1)Nc1ccc(-c2nc3cc(NC(=O)CN4CCCC4)ccc3o2)cc1 | 6% | 33* | -2% | 3% | 73* | 3%
